Data taken from the supplement of paper PMC8728848.
Shown is part of a subset that was picked to be rich in the strongest signals.

Experiments:
Assay in all cases: glycan array binding signal (z-score within array); higher = stronger binding
Settings in all cases: glycan notation: IUPAC condensed, linker removed
[1] = target: Fuc(a1-2)Gal(b1-3)GalNAc(b1-3)Gal
Outline: (§1)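 Columns mapping to the same glycan were averaged after glycan names were converted to IUPAC-condensed notation. The data come from 3228 arrays in the Consortium for Functional Glycomics database, limited to those with an available protein sequence. Binding is reported as a within-array Z-score averaged across arrays of one protein sequence and across linkers.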

[2] = target: Fuc(a1-2)Gal(b1-3)[Fuc(a1-4)]GlcNAc
Outline: as §1

Fuc(a1-2)Gal(b1-4)Glc = target: Fuc(a1-2)Gal(b1-4)Glc
Outline: as §1

[3] = target: Fuc(a1-2)Gal(b1-4)GlcNAc(b1-3)Gal(b1-4)GlcNAc(b1-3)Gal(b1-4)GlcNAc
Outline: as §1

[4] = target: Fuc(a1-2)[Gal(a1-3)]Gal(b1-3)GlcNAc(b1-6)GalNAc
Outline: as §1

[5] = target: Fuc(a1-3)[Gal(b1-4)]Glc6S
Outline: as §1

[6] = target: Fuc(a1-3)[Gal(b1-4)]GlcNAc(b1-2)Man(a1-3)[Fuc(a1-3)[Gal(b1-4)]GlcNAc(b1-2)Man(a1-6)]Man(b1-4)GlcNAc(b1-4)[Fuc(a1-6)]GlcNAc
Outline: as §1

[7] = target: Fuc(a1-3)[Gal(b1-4)]GlcNAc(b1-6)GalNAc
Outline: as §1

Gal(b1-3)Gal(b1-4)GlcNAc = target: Gal(b1-3)Gal(b1-4)GlcNAc
Outline: as §1

[8] = target: Gal(b1-4)GlcNAc(b1-2)Man(a1-6)Man(b1-4)GlcNAc(b1-4)GlcNAc
Outline: as §1

[9] = target: Gal(b1-4)GlcNAc(b1-3)Gal(b1-4)GlcNAc(b1-2)[Gal(b1-4)GlcNAc(b1-3)Gal(b1-4)GlcNAc(b1-6)]Man(a1-6)[Gal(b1-4)GlcNAc(b1-3)Gal(b1-4)GlcNAc(b1-2)Man(a1-3)]Man(b1-4)GlcNAc(b1-4)GlcNAc
Outline: as §1

[10] = target: Gal(b1-4)GlcNAc(b1-3)Gal(b1-4)GlcNAc(b1-2)[Gal(b1-4)GlcNAc(b1-3)Gal(b1-4)GlcNAc(b1-6)]Man(a1-6)[Gal(b1-4)GlcNAc(b1-3)Gal(b1-4)GlcNAc(b1-2)Man(a1-3)]Man(b1-4)GlcNAc(b1-4)[Fuc(a1-6)]GlcNAc
Outline: as §1

[11] = target: Gal(b1-4)GlcNAc(b1-3)Gal(b1-4)GlcNAc(b1-3)Gal(b1-4)GlcNAc(b1-3)Gal(b1-4)GlcNAc(b1-3)Gal(b1-4)GlcNAc(b1-2)Man(a1-3)[Gal(b1-4)GlcNAc(b1-3)Gal(b1-4)GlcNAc(b1-3)Gal(b1-4)GlcNAc(b1-3)Gal(b1-4)GlcNAc(b1-3)Gal(b1-4)GlcNAc(b1-2)Man(a1-6)]Man(b1-4)GlcNAc(b1-4)[Fuc(a1-6)]GlcNAc
Outline: as §1

[12] = target: Gal(b1-4)GlcNAc(b1-3)Gal(b1-4)GlcNAc(b1-3)[Gal(b1-4)GlcNAc(b1-3)Gal(b1-4)GlcNAc(b1-6)]GalNAc
Outline: as §1

[13] = target: Gal3S(b1-4)[Fuc(a1-3)]GlcNAc6S
Outline: as §1

[14] = target: GalNAc(b1-4)GlcNAc(b1-2)Man(a1-3)[GalNAc(b1-4)GlcNAc(b1-2)Man(a1-6)]Man(b1-4)GlcNAc(b1-4)GlcNAc
Outline: as §1

[15] = target: GalNAc(b1-4)GlcNAc(b1-3)GalNAc(b1-4)GlcNAc
Outline: as §1

[16] = target: Glc(a1-6)Glc(a1-6)Glc(a1-6)Glc
Outline: as §1

[17] = target: GlcNAc(b1-3)Gal(b1-4)GlcNAc(b1-3)Gal(b1-4)GlcNAc(b1-3)Gal(b1-4)GlcNAc(b1-3)Gal(b1-4)GlcNAc(b1-2)Man(a1-3)[GlcNAc(b1-3)Gal(b1-4)GlcNAc(b1-3)Gal(b1-4)GlcNAc(b1-3)Gal(b1-4)GlcNAc(b1-3)Gal(b1-4)GlcNAc(b1-2)Man(a1-6)]Man(b1-4)GlcNAc(b1-4)[Fuc(a1-6)]GlcNAc
Outline: as §1

[18] = target: GlcNAc(b1-3)Gal(b1-4)GlcNAc(b1-3)GalNAc
Outline: as §1

GlcNAc(b1-3)GalNAc = target: GlcNAc(b1-3)GalNAc
Outline: as §1

GlcNAc(b1-3)Man = target: GlcNAc(b1-3)Man
Outline: as §1

[19] = target: GlcNAc(b1-3)[GlcNAc(b1-4)][GlcNAc(b1-6)]GlcNAc
Outline: as §1

Kdn(a2-6)Gal(b1-4)GlcNAc = target: Kdn(a2-6)Gal(b1-4)GlcNAc
Outline: as §1

[20] = target: Man(a1-2)Man(a1-6)[Man(a1-3)]Man(a1-6)[Man(a1-2)Man(a1-2)Man(a1-3)]Man
Outline: as §1

[21] = target: Man(a1-2)Man(a1-6)[Man(a1-3)]Man(a1-6)[Man(a1-2)Man(a1-2)Man(a1-3)]Man(b1-4)GlcNAc(b1-4)GlcNAc
Outline: as §1

[22] = target: Man(a1-3)[Man(a1-6)]Man(a1-6)[Man(a1-2)Man(a1-3)]Man(b1-4)GlcNAc(b1-4)GlcNAc
Outline: as §1

[23] = target: Man(a1-3)[Man(a1-6)]Man(a1-6)[Man(a1-3)]Man
Outline: as §1

[24] = target: Neu5Ac(a2-3)Gal(b1-3)GlcNAc
Outline: as §1

[25] = target: Neu5Ac(a2-3)Gal(b1-3)GlcNAc(b1-2)Man
Outline: as §1

[26] = target: Neu5Ac(a2-3)Gal(b1-4)GlcNAc(b1-2)Man(a1-3)[Neu5Ac(a2-3)Gal(b1-4)GlcNAc(b1-2)Man(a1-6)]Man(b1-4)GlcNAc(b1-4)GlcNAc
Outline: as §1

[27] = target: Neu5Ac(a2-3)Gal(b1-4)GlcNAc(b1-2)[Neu5Ac(a2-3)Gal(b1-4)GlcNAc(b1-6)]Man(a1-6)[Neu5Ac(a2-3)Gal(b1-4)GlcNAc(b1-2)Man(a1-3)][GlcNAc(b1-4)]Man(b1-4)GlcNAc(b1-4)GlcNAc
Outline: as §1

[28] = target: Neu5Ac(a2-3)Gal(b1-4)GlcNAc(b1-3)GalNAc
Outline: as §1

[29] = target: Neu5Ac(a2-3)Gal(b1-4)GlcNAc(b1-3)[Neu5Ac(a2-3)Gal(b1-4)GlcNAc(b1-6)]GalNAc
Outline: as §1

[30] = target: Neu5Ac(a2-3)Gal(b1-4)GlcNAc(b1-6)[Gal(b1-3)]GalNAc
Outline: as §1

[31] = target: Neu5Ac(a2-3)Gal(b1-4)[Fuc(a1-3)]GlcNAc(b1-3)Gal
Outline: as §1

[32] = target: Neu5Ac(a2-6)Gal(b1-4)GlcNAc(b1-2)Man(a1-3)[Neu5Ac(a2-6)Gal(b1-4)GlcNAc(b1-2)Man(a1-6)]Man(b1-4)GlcNAc(b1-4)GlcNAc
Outline: as §1

[33] = target: Neu5Ac(a2-6)Gal(b1-4)GlcNAc(b1-3)Gal(b1-4)GlcNAc(b1-3)Gal(b1-4)GlcNAc(b1-2)Man(a1-3)[Neu5Ac(a2-6)Gal(b1-4)GlcNAc(b1-3)Gal(b1-4)GlcNAc(b1-3)Gal(b1-4)GlcNAc(b1-2)Man(a1-6)]GalNAc
Outline: as §1

[34] = target: Neu5Ac(a2-6)Gal(b1-4)GlcNAc(b1-3)Gal(b1-4)GlcNAc(b1-3)GalNAc
Outline: as §1

[35] = target: Neu5Ac(a2-6)Gal(b1-4)GlcNAc(b1-3)Gal(b1-4)[Fuc(a1-3)]GlcNAc(b1-3)Gal(b1-4)[Fuc(a1-3)]GlcNAc
Outline: as §1

Neu5Ac(b2-6)GalNAc = target: Neu5Ac(b2-6)GalNAc
Outline: as §1

[36] = target: Neu5Gc(a2-8)Neu5Gc(a2-3)Gal(b1-4)GlcNAc
Outline: as §1

B1: Pwp7 (Candida glabrata) (protein)
chain: MGSSHHHHHHSSGLVPRGSHMASKNPVDFPNLCQYPNLDGAVAGFDTEIYNADPSILINFSLWPILQFPKEWHKTIGRAITTQTNFKLPASDTTLFGVSIPTQNILIEFRGYFIPPKSGTYTFALYLTDDGSAMFLGNDAAFPCGNITSWSNPTNDQVSVSDYDPKKKTLTVYMVAGVAYPLRIAYYNREKGGSLTASFVDPDGLTHSDWNGYIWTLPSCDNCKYS
glycan array binding signal (z-score) [1]: -0.017 | glycan array binding signal (z-score) [2]: -0.614 | glycan array binding signal (z-score) (Fuc(a1-2)Gal(b1-4)Glc): -0.416 | glycan array binding signal (z-score) [3]: -0.218 | glycan array binding signal (z-score) [4]: 0.673 | glycan array binding signal (z-score) [5]: 2.63 | glycan array binding signal (z-score) [6]: -0.531 | glycan array binding signal (z-score) [7]: -0.313 | glycan array binding signal (z-score) (Gal(b1-3)Gal(b1-4)GlcNAc): -0.059 | glycan array binding signal (z-score) [8]: 0.711 | glycan array binding signal (z-score) [9]: 4.75 | glycan array binding signal (z-score) [10]: 0.752 | glycan array binding signal (z-score) [11]: 2.19 | glycan array binding signal (z-score) [12]: 2.23 | glycan array binding signal (z-score) [13]: -0.723 | glycan array binding signal (z-score) [14]: 2.13 | glycan array binding signal (z-score) [15]: -0.44 | glycan array binding signal (z-score) [16]: 1.4 | glycan array binding signal (z-score) [17]: 2.91 | glycan array binding signal (z-score) [18]: 2.79 | glycan array binding signal (z-score) (GlcNAc(b1-3)GalNAc): -0.079 | glycan array binding signal (z-score) (GlcNAc(b1-3)Man): -0.272 | glycan array binding signal (z-score) [19]: -1.58 | glycan array binding signal (z-score) (Kdn(a2-6)Gal(b1-4)GlcNAc): -0.857 | glycan array binding signal (z-score) [20]: -0.467 | glycan array binding signal (z-score) [21]: -0.429 | glycan array binding signal (z-score) [22]: -0.076 | glycan array binding signal (z-score) [23]: 2.11 | glycan array binding signal (z-score) [24]: -0.487 | glycan array binding signal (z-score) [25]: 0.574 | glycan array binding signal (z-score) [26]: 0.472 | glycan array binding signal (z-score) [27]: 10.8 | glycan array binding signal (z-score) [28]: -0.11 | glycan array binding signal (z-score) [29]: 2.25 | glycan array binding signal (z-score) [30]: -0.55 | glycan array binding signal (z-score) [31]: -0.216 | glycan array binding signal (z-score) [32]: 0.696 | glycan array binding signal (z-score) [33]: 3.78 | glycan array binding signal (z-score) [34]: 0.805 | glycan array binding signal (z-score) [35]: -0.43 | glycan array binding signal (z-score) (Neu5Ac(b2-6)GalNAc): -0.387 | glycan array binding signal (z-score) [36]: -0.224
